An excerpt weighted towards active compounds, which were near 19% of everything screened.
KB-V1 MDR tox – kills drug-selected multidrug resistant KB-V1 cells | KB-V1 MDR cells viability, CellTiter-Glo, 72 h | Potency, µM (series often up to 46.1 µM), actives largely listed as cytotoxic | 3.4% of 400,000 active | AID 1347076; note: nearly all actives have a fitted effect of over 60% in size
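In this primary screen, KB-V1 cells overexpressing P-gp are incubated with library compounds (lowest to highest concentration) for 72 h at 37 degrees C before a luminescent ATP viability read.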
TDP1 cell noCPT – qHTS for Inhibitors of human tyrosyl-DNA phosphodiesterase 1 (TDP1): qHTS in cells in absence of CPT; Potency, µM (top dose mostly 46.2 µM), hits mostly inhibitors; 15% of 420,000 active; AID 686978, 2013; DT40 Tdp1-/- hTDP1 cells, no CPT, ATP luminescence, 48 h; note: nearly all actives have a fitted effect of over 55% in size
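Chicken DT40 Tdp1-/- cells stably complemented with human TDP1 were seeded at 400 cells/well with DMSO in place of 20 nM camptothecin. After compound pinning, cells grew at least 48 hr at 37 °C; viability read by CellTiter-Glo luminescence.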
TDP1 cell CPT – growth inhibition of DT40 Tdp1-/-;hTDP1 cells with camptothecin (screen for TDP1 inhibitors); chicken DT40 Tdp1-/-;hTDP1 cells + 20 nM CPT, ATP luminescence, 48 h; Potency, µM (series often up to 46.2 µM), actives largely listed as inhibitors; 12% of 420,000 active; AID 686979; note: nearly all actives have a fitted effect of over 55% in size
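Cell growth measured by CellTiter-Glo luminescence after a minimum 48 h, 37 C compound exposure with 20 nM CPT in Tdp1-knockout DT40 cells stably expressing hTDP1, seeded 400/well; qHTS titration format.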
HT1080 IDH1KD tx – HT-1080 IDH1 knockdown cell toxicity (counter line); Potency, µM (doses to about 46.1 µM), actives largely listed as cytotoxic; HT-1080 IDH1 knockdown viability, ATP luminescence, 48 h; 2% of 360,000 active; AID 686971
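Assay cells: HT-1080 with IDH1 knockdown, 750 per well, RPMI/5% FBS. Exposure: 48 h at 37 °C following 2 h pre-incubation. Read: CellTiter-Glo luminescence; fitted concentration-response, curve class assigned.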
HT1080-NT tox – kills 2HG-producing HT-1080-NT fibrosarcoma cells; HT-1080-NT fibrosarcoma viability, CellTiter-Glo ATP luminescence, 48 h; Potency, µM (top dose mostly 46.1 µM), most hits filed as cytotoxic; 1.6% of 360,000 active;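 note: NT is the 2HG producing partner of a matched IDH1 knockdown line; nearly all actives have a fitted effect of over 55% in size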
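HT-1080-NT; 750 cells/well; 5% FBS RPMI; 48 h compound, 37 degrees C; CellTiter-Glo luminescence; curve fitting and curve-class assignment.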
KB-3-1 tox – KB-3-1 parental cell cytotoxicity | KB-3-1 viability, CellTiter-Glo ATP luminescence, 72 h | Potency, µM (doses to about 46.1 µM), actives largely listed as cytotoxic | 1.4% of 400,000 active | AID 1347075; note: nearly all actives have a fitted effect of over 60% in size
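Parental KB-3-1 viability, qHTS format: 72 h compound exposure, 37 °C; CellTiter-Glo; media-only wells and DMSO plates as controls; concentration-effect fits on corrected data.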
Numbers stand for hits; - = inactive; ? = inconclusive; . = no result given. Calls come from the whole dose curve; as a rule, active = well fitted curve in the direction sought with a large enough effect; inconclusive = small, poorly fitted or top-dose-only effect, or another doubt; inactive = no such curve, though single readings can be large; an effect the other way counts as inactive or inconclusive.

SMILES	KB-V1 MDR tox	TDP1 cell noCPT	TDP1 cell CPT	HT1080 IDH1KD tx	HT1080-NT tox	KB-3-1 tox
Cc1cc(Cl)n2ncc(-c3ccccc3)c2n1	-	29.1µM	?	?	18.4µM	-
CCOC(=O)c1cnc2ccc(OCC)cc2c1N1CCN(c2ccccc2)CC1	?	25.9µM	20.6µM	?	-	?
CC1Cc2cc(S(=O)(=O)N3CCC(C(=O)N4CCCCC4)CC3)ccc2N1C(=O)C1CC1 (centres undefined)	-	-	?	-	-	-
COc1ccc(NC(=O)Cn2nnc(-c3ccccc3NC(=O)c3ccco3)n2)cc1	?	2.6µM	2.9µM	?	?	4.1µM
Cc1ccc(CNC(=O)c2ccc(CSCc3c(F)cccc3Cl)o2)cc1	-	-	-	.	.	-
Cc1ccc(CNC(=O)C2CCCN(Cc3nc(-c4cccc(C)c4)oc3C)C2)cc1 (centres undefined)	-	?	18.4µM	.	.	-
CN(CC(=O)NC(=O)NCc1ccccc1)CC(=O)Nc1ccc(Cl)c(C(F)(F)F)c1	?	20.6µM	18.4µM	?	18.4µM	?
CCOc1ccc(NC(=S)Nc2ccccc2C2CC2)cc1	-	4.1µM	5.8µM	-	-	-
N#Cc1c(N)n(CCNC(=O)c2ccccc2)c2nc3ccccc3nc12	-	-	-	-	-	?
CC(=O)c1ccc(OC2(C)CCN(CCOc3ccc(C)cc3)C2)cc1 (centres undefined)	-	5.8µM	16µM	-	-	-
CN1c2ccc(Cl)cc2-c2nc(SCC(=O)NCc3ccc(F)cc3)ncc2S1(=O)=O	-	-	-	.	.	-
CCC(C)c1ccc(O)c(NC(=S)NC(=O)c2cccs2)c1 (centres undefined)	?	23.1µM	13µM	?	-	-
Cc1csc(=O)n1CC(=O)OCC(=O)Nc1ccc(C(N)=O)cc1	-	6.5µM	-	-	-	-
CCCCOC(=O)c1ccc(NC(=O)c2ccc3c(c2)CCN3S(=O)(=O)c2ccccc2)cc1	.	7.31µM	5.8µM	.	.	.
CC(=O)OC1CCC2(C)C3CCC4(C)C(CC5CCCCC54C(C)=O)C3CC(=O)[C@@]2(O)C1 (some centres undefined)	.	?	-	.	.	.
O=[N+]([O-])c1cc([N+](=O)[O-])c2cc3ccccc3nc2c1	-	0.517µM	0.259µM	4.61µM	16.4µM	3.66µM
COc1ccc(NC(=O)c2cc([N+](=O)[O-])ccc2NC(=O)CNCc2ccccn2)c(OC)c1	?	13µM	?	?	-	-
COc1ccc(NC(=O)CN(C)CC(=O)NCCc2ccc(F)cc2)cc1	-	-	-	-	-	-
CCC1=C(c2ccc(C)cc2)S(=O)(=O)N=C1N1CCC(C(=O)NCc2ccc(C)cc2)CC1	-	?	?	.	.	-
COc1cccc(NC(=O)NNC(=O)c2ccc3c(c2)NC(=O)C(C)(C)O3)c1	-	-	-	-	-	-
Cc1ccc(C(NC(=O)c2ccccc2)C(Cl)(Cl)Cl)cc1 (centres undefined)	?	21µM	15µM	-	-	-
COC(=O)C1CCN(C(=O)c2sc3nc(-c4ccccc4)cn3c2C)CC1	-	-	-	-	-	-
COc1cc(NC(=O)Cc2cccc3ccccc23)c(C(=O)O)cc1OC	-	-	-	-	-	-
Cc1cccc(NC(c2ccccc2C)c2ccc3ccc(C)nc3c2O)n1 (centres undefined)	-	15µM	?	.	.	-
COCCNc1ncnc2ccc(-c3ccccc3C(F)(F)F)cc12	.	21µM	13µM	.	.	.
SMILES	KB-V1 MDR tox	TDP1 cell noCPT	TDP1 cell CPT	HT1080 IDH1KD tx	HT1080-NT tox	KB-3-1 tox
CCCN(Cc1nnc(-c2cccs2)o1)C(=O)CN1C(=O)NC2(CCCCC2)C1=O	-	-	-	-	-	-
CC1(C)C[C@@H]2C(=O)CCC3O[C@@]3(C)CCC21 (some centres undefined)	.	-	-	.	.	.
COCCn1c(C)cc(O)c(C(c2ccc(OC)cc2)N2CCN(c3ccccc3)CC2)c1=O (centres undefined)	-	-	-	.	.	-
CCc1nc2ccc(C(=O)Nc3ccc(Cl)c(Cl)c3)cn2c1N(C)Cc1ccc(OC)cc1	?	?	16µM	?	?	-
COc1ccc(CN(CCC(c2ccc3c(c2)OCO3)c2ccccc2OC)C(C)=O)cc1 (centres undefined)	.	21µM	?	.	.	.
CCOc1ccc(Sc2cc(C(=O)NCc3ccccc3Cl)c3ccccc3n2)cc1	.	13µM	?	.	.	.
CCOC(=O)c1c(C)[nH]c(C)c1C(=O)CSc1nc2ccccc2[nH]1	23µM	-	-	-	-	-
CC1CCN(C(=O)CCN2C(=O)C3C4C=CC(C4)C3C2=O)CC1 (centres undefined)	-	-	-	-	-	-
Cc1ccc2c(=O)cc(C(=O)N(Cc3ccc(N(C)C)cc3)C3CCS(=O)(=O)C3)oc2c1 (centres undefined)	-	?	-	.	.	-
O=C(C[C@H]1C/C=C\CC[C@@H](Cc2ccc(F)cc2)C(=O)O[C@@H](c2ccccc2)CNC1=O)N[C@@H](CO)Cc1ccccc1	-	-	-	-	-	-
O=C(C[C@@H]1C/C=C/CC[C@@H](Cc2ccc(F)cc2)C(=O)O[C@@H](c2ccccc2)CNC1=O)NCCO	-	18µM	?	-	-	-
